About 1,300 (0.62%) of roughly 210,000 compounds were called active. For the sample, actives were picked, then their nearest neighbours and some compounds at random. Unmarked numbers belong to inactive results.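 How the source made its calls: active means inhibition of 40% or more; inactive means the rest.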
Target: Kallikrein-5 (Homo sapiens) (UniProt Q9Y337)
Experiment: human KLK5 protease inhibitors, primary screen, biochemical, 1536-well (AID 873);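 further: 0% = enzyme controls without compound and 100% = no-enzyme blanks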
Conditions: recombinant hK5, fluorogenic AMC substrate cleavage; at 5 µM; hits give high values

Sequence of Kallikrein-5 (Homo sapiens) (Q9Y337 67-293 limits assumed): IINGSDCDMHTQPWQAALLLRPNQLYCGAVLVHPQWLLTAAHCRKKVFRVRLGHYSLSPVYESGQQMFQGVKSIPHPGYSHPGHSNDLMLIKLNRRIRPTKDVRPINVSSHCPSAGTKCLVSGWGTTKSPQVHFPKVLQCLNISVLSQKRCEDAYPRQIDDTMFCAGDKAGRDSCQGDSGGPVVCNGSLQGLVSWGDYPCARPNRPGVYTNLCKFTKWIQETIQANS

Row | Structure (SMILES) | inhibition
1 | CN1CCN(S(=O)(=O)c2cccc(C(=O)O)c2)CC1 | -1.38%
2 | COn1c(-c2ccc(Cl)cc2Cl)nc2ncccc21 | -1.75%
3 | O=C(O)/C=C/c1cn(Cc2ccccc2)nc1-c1cccs1 | -5.27%
4 | COc1ccc(CC2(CO)CCN(Cc3cnn(C)c3)CC2)cc1 | 5.76%
5 | C=CCN(c1ccccc1C(=O)NCC(=O)OCC)S(=O)(=O)c1ccc(C)cc1 | -3.06%
6 | CCOc1ccc(CN(Cc2ccco2)C(c2cccs2)c2nnnn2C(C)(C)C)cc1 (stereo unspecified) | 9.28%
7 | COc1ccc(-c2noc(-c3ccc(C)cc3)n2)cc1 | -5.34%
8 | O=C(O)CCn1cc(/C=C/C(=O)c2ccc(Cl)cc2)c(-c2cccc(Br)c2)n1 | 121% (active)
9 | COC(=O)c1ccc(NC(=O)c2ccco2)cc1 | -16.9%
10 | O=C(CS(=O)(=O)c1cn(Cc2ccc(Cl)cc2)c2ccccc12)N1CCOCC1 | 47% (active)
11 | CC(=O)c1cccc(NC(=O)c2ccncc2)c1 | 2.01%
12 | OC(CNCc1ccc2c(c1)OCO2)COc1ccccc1 (stereo unspecified) | 2.06%
13 | C/C(=N\NC(=O)c1nc(C)cc(C)n1)c1ccccc1 | -8.77%
14 | COc1ccc(-c2noc(CSc3ccc(C)cc3)n2)cc1 | 55.4% (active)
15 | CCC(=O)Nc1ccc(C(=O)Nc2cccc(OC)c2)cc1 | -2.36%
16 | COCCNc1nc(-c2ccccc2)nc2c1oc1ccccc12 | 1.99%
17 | CC12COC3(C(=O)Nc4ccc(Cl)cn4)CC1CCC32C (stereo unspecified) | -6.22%
18 | COc1ccccc1C1CCN(c2ccc([N+](=O)[O-])cn2)CC1 | 0.29%
19 | COC(=O)c1nc(NC(=O)c2ccc(F)cc2)n[nH]1 | 1.4%
20 | Cc1onc(NC(=O)c2ccc([N+](=O)[O-])o2)c1Br | 47.1% (active)
21 | CCC(C)OC(=O)C(C)Oc1ccc(-c2ccccc2)cc1 (stereo unspecified) | 54.9% (active)
22 | CC(C)(C)OC(=O)NCCCCCC(=O)N/N=C/c1coc2ccccc2c1=O | -0.18%
23 | O=[N+]([O-])c1cccc2ncccc12 | -1.14%
24 | CCN1C(=O)/C(=c2\s/c(=C3\Sc4ccccc4N3C)c(=O)n2C)N(C)C1=S | 2.3%
25 | O=C(CN1CCN(Cc2ccccc2)CC1)NC(c1ccccc1)c1ccccc1 | -1.99%
26 | COC(=O)c1scc(S(=O)(=O)C(C)(C)C)c1-n1cccc1 | -2.13%

Row | Structure (SMILES) | inhibition
27 | Cc1cccc(N(C)C(=O)c2cc3c(=O)[nH]c4ccc(C)cc4c3s2)c1 | 1.34%
28 | COc1ccc(/C=C/c2nnc(NC(=O)C(C)C)s2)cc1 | 0.65%
29 | Cc1[nH]n(-c2ccccc2)c(=O)c1N=Nc1ccccc1C(=O)N1CCCCC1 | 3.28%
30 | CC(=O)c1ccc2c(c1)OCCOCCOc1ccc(C(C)=O)cc1OCCOCCO2 | -1.51%
31 | S=c1nc2ccccc2c2nc(-c3cccnc3)[nH]n12 | -1%
32 | O=C(Cc1ccccc1)N1N=C(c2ccncc2)CC1(O)C(F)(F)F (stereo unspecified) | -2.66%
33 | CCS(=O)(=O)NCCc1ccc(OC)c(OC)c1 | -7.94%
34 | O=C(O)CSc1nccc2ccccc12 | -3.99%
35 | C[C@@H](NC(=O)OC(C)(C)C)c1nnc(S(=O)(=O)Cc2ccccc2)o1 | -1.93%
36 | Cc1ccc(C(O)P(=O)(OC(C)C)c2ccc(N(C)C)cc2)cc1 (stereo unspecified) | -0.37%
37 | CS(=O)(=O)n1nc(-c2ccco2)nc1N | -7.61%
38 | CCN(CC)c1ccc(/C=N/NC(=O)c2cnccn2)c(O)c1 | -3.69%
39 | CCCc1ccc(C(=O)[C@@H]2[C@@H](C(C)=O)N3c4ccc(F)cc4C=C[C@@H]3[C@@]23C(=O)Nc2ccccc23)cc1 | 3.66%
40 | CCOc1ccccc1N1CN(Cc2ccccc2)CNC1=S | -6.7%
41 | Cc1c(C(=O)N/N=C/c2ccccc2)[nH]c2c([N+](=O)[O-])cccc12 | 7.11%
42 | O=C(Nc1ccccc1-c1nnn(CC(=O)N2CCN(c3ccccc3)CC2)n1)c1cccs1 | 8.06%
43 | NC(=O)N1CCc2ccccc21 | -6.77%
44 | Cc1ccccc1CSc1nnc(CCCCCNC(=O)OC(C)(C)C)o1 | 0.98%
45 | C/C(Cc1ccccc1)=N\NC(=O)CNC(=O)c1ccccc1Cl | 47.7% (active)
46 | COc1cc(C(=O)N2C(=O)c3cccc(N)c3C2=O)cc(OC)c1OC | -10.2%
47 | CCCN(CC(=O)Nc1ccccc1C)C(=O)c1cc(=O)[nH]c2ccccc12 | 45.5% (active)
48 | COc1ccc(NC(=O)C2=NNC(=O)CC2)cc1S(=O)(=O)N1CCCCC1 | -2.9%
49 | COC(=O)CNc1nc(Cl)nc(N2CCC(C)CC2)n1 | -2.61%
50 | Cc1ccc(-c2csc(SCC(=O)Nc3cc(C)on3)n2)cc1 | -2.17%
51 | CC(C)Cc1oc(C(=O)O)cc1CN | -20.2%
52 | O=c1c2c3c(sc2n(CCN2CCCC2)c(=O)n1Cc1ccccc1)CCCCC3 | 8.67%

Row | Structure (SMILES) | inhibition
53 | CSc1nc(-c2ccco2)nn1C(=O)CCc1ccccc1 | -9.9%
54 | CC1CC(C)CN(S(=O)(=O)c2cccc(C(=O)N3C(=O)c4cccc(N)c4C3=O)c2)C1 (stereo unspecified) | 83.1% (active)
55 | O=C(NCC1CCCO1)/C(=C\c1ccco1)NC(=O)c1ccccc1 (stereo unspecified) | -1.75%
56 | COc1cccc(NC(=O)c2ccccc2SC)c1 | -2.44%
57 | O=C(CN1CCN(C/C=C/c2ccccc2)CC1)Nc1ccc(F)cc1F | 0.73%
58 | O=C(Cn1cc(C(=O)c2cccs2)c2ccccc21)NCc1cccs1 | -1.96%
59 | COCCNC(=S)N1CCN(C)CC1 | 0.97%
60 | Cc1c(C(=O)N(Cc2ccccc2)Cc2cccnc2)cnn1-c1ccc(F)cc1 | -6%
61 | COC(=O)C1=C(C)N=C2SC(C)C(=O)N2C1/C=C/c1ccccc1 (stereo unspecified) | 61.9% (active)
62 | O=C(CNCCC1=CCCCC1)Nc1ccccc1N1CCCCCC1 | -0.35%
63 | CCN1CCN(CCCCOc2ccccc2F)CC1 | -9.3%
64 | Cc1ccc(Nc2nc(Cl)c(C=O)s2)cc1 | 0.92%
65 | Cc1cccc(C)c1OCC(O)CN1CCCCC1 (stereo unspecified) | -7.75%
66 | COc1ccc(N2CCC(CNC(=S)Nc3c(C)cccc3C)C2)cc1 (stereo unspecified) | -0.97%
67 | O=C(NCCc1ccccc1)c1ccc(OCCOc2ccccc2)cc1 | 79.7% (active)
68 | Cc1cc(=O)oc2cc(OCC(=O)Nc3nnc(C4CC4)s3)ccc12 | 5.43%
69 | O=C(CS(=O)(=O)c1cn(Cc2cccc(F)c2)c2ccccc12)N1CCCCC1 | -11.7%
70 | Cc1ccnc(N2CCCC(C(=O)Nc3cc(F)ccc3C)C2)n1 (stereo unspecified) | -31.1%
71 | COC(=O)c1nc(NC(=O)c2ccccc2)n[nH]1 | 45% (active)
72 | Cc1ccc(-c2csc(NC(=O)c3cccs3)n2)cc1 | -16.5%
73 | COc1ccc(N=C(C)c2sc3ccccc3c2O)cc1 | 2.85%
74 | Cc1cccc(NC(=S)Nc2ccc(Br)cc2)c1 | 3.76%
75 | CCn1c2ccccc2c2cc(CC(N)=O)ccc21 | 0.83%
76 | Cn1c2c(c(=O)n(C)c1=O)[C@@H]1c3c(ccc4ccccc34)OC[C@@H]1CO2 | 21.4%
77 | CC(C)CNC(=O)C1CCCN(S(=O)(=O)c2ccc(-n3cnnn3)cc2)C1 (stereo unspecified) | 11.1%
78 | C(=C\c1ccccc1)/CSc1nnc(-c2cccnc2)n1Cc1ccco1 | 59.8% (active)

Row | Structure (SMILES) | inhibition
79 | CCN(CC)S(=O)(=O)c1ccc(NC(=O)CN(c2cccc(F)c2)S(C)(=O)=O)cc1 | -2.67%
80 | C/C(Cc1ccccc1)=N\NC(=O)CNC(=O)c1cccc(Br)c1 | -15.8%
81 | COc1cccc(N(CC(=O)Nc2cccc(F)c2)S(C)(=O)=O)c1 | 2.06%
82 | O=C(Nc1ccc(Oc2ccccc2)cc1)c1ccco1 | 69.2% (active)
83 | Cc1cc(C)nc(Nc2n[nH]c(-c3ccccc3N)n2)n1 | -1.46%
84 | COc1ccc(CNCCCO)cc1OC | 46.4% (active)
85 | COC(=O)c1oc2ccc(Br)cc2c1NC(C)=O | 41.8% (active)
86 | COC(=O)c1sccc1NC(=O)CC1C(=O)NCCN1C(=O)Nc1ccc(F)cc1F (stereo unspecified) | -1.42%
87 | O=C(Nc1ncccn1)c1cccs1 | -0.12%
88 | Cc1nnc(SCC(=O)N2CCOCC2)[nH]c1=O | -13.7%
89 | O=C(Nc1ccc(Cl)cc1)Nc1ccc(Oc2cccnc2)nc1 | 62.9% (active)
90 | Cc1coc2cc3oc(=O)c(CCC(=O)O)c(C)c3cc12 | -1.04%
91 | CCOC(=O)CN(C)S(=O)(=O)c1ccc(-c2cc(C(=O)OC)sc2C(F)(F)F)cc1 | 74.9% (active)
92 | CSc1ccccc1C(=O)Nc1cccc(C(C)=O)c1 | 45% (active)
93 | CCN1CCN(c2nc(Nc3cccc(F)c3)nc(N)c2[N+](=O)[O-])CC1 | 1.83%
94 | CCS(=O)(=O)c1cc([N+](=O)[O-])c(Sc2ccccc2N)s1 | 3.91%
95 | O=C(O)Cc1ccc(NC(=O)C2CCCCC2C(=O)O)cc1 (stereo unspecified) | 46.5% (active)
96 | C=CCOC(=O)C1=C(C)N=C2SCCC(=O)N2C1/C=C/c1ccccc1OC (stereo unspecified) | 1.43%
97 | COC(=O)c1sc(C(F)(F)F)c(-c2ccccc2)c1S(=O)(=O)N(C)C | 0.56%
98 | COc1ccc(-c2nn(C)c(=O)c3ccccc23)cc1CNC(=O)C1CCCCC1 | 1.08%
99 | C=CCn1c(SCC(=O)c2ccc(Br)cc2)nnc1C(C)NC(=O)Cc1ccc(OC)cc1 (stereo unspecified) | 53% (active)
100 | COc1cccc(NC(=O)c2ccc(S(=O)(=O)N(C)C)cc2)c1 | 58.8% (active)
101 | Cn1c2ccc(F)cc2c2nnc(NN)nc21 | 3.58%

— PubChem BioAssay AID873 (PCMD, 2007)
